Assay results taken from PubChem BioAssay (EPA / NIEHS).
Records with an inconclusive call do not appear. Active and inactive are the calls of the source. The calls were made as follows: active = hit-call score of the fitted dose curve at least 0.9, where 1 is the maximum; inconclusive = response in the unintended direction; inactive = score below 0.9.

What follows are molecules tested on Cytochrome P450 2C19 (Homo sapiens) (UniProt P33261) (assay: CLD_CYP2C19_6hr: CellzDirect (CLD) Gene Expression Assay for xenobiotic metabolism (CYP2C19) at 6 hours (AID 2283678)).
Experimental: CLD_6hr is a cell-based, multiplexed-readout assay that uses hepatocyte, a human liver primary cell, with measurements taken at 6 hours after chemical dosing in a 96-well plate.CLD_CYP2C19_6hr is one of 16 assay component(s) measured or calculated from the CLD_6hr assay. It is designed to make measurements of mRNA induction, a form of inducible reporter, as detected with chemiluminescence signals by Quantitative Nuclease Protection Assay (qNPA) technology.Data from the assay component CLD_CYP2C19_6hr was analyzed at the endpoint, CLD_CYP2C19_6hr, in the positive analysis fitting direction relative to DMSO as the negative control and baseline of activity. Using a type of inducible reporter, gain-of-signal activity can be used to understand changes in the reporter gene as they relate to the gene CYP2C19. Furthermore, this assay endpoint can be referred to as a primary readout. To generalize the intended target to other relatable targets, this assay endpoint is annotated to the cyp intended target family, where subfamily is xenobiotic metabolism.
Human hepatocyte cultures were treated daily for two consecutive days with fresh dosing solutions containing appropriate concentrations of the 320 ToxCast chemicals (chemical identities were blinded to CellzDirect and other ToxCast collaborators), vehicle control (0.2% DMSO), and positive control inducers as summarized in Table 1. Due to the large number of treatment groups and chemicals examined, the ToxCast chemicals were divided into two groups (spanning two independent cultures of hepatocytes from separate donor preparations (Hu778: ToxCast plates 1 and 2; Hu776: ToxCast plates 3 and 4). Each preparation of human hepatocyte cultures was treated with respective vehicle control, medium only control, set of six positive controls/reference chemicals for the five hepatic receptor pathways, and a subset of eight of the ToxCast chemicals (indoxacarb, pyrithiobac-sodium, norflurazon, cyhalofop-butyl, methomyl, thiram, acetochlor, and propiconazole). These replicate data, coupled with internal replicates designed within the blinded ToxCast chemical library, provided additional data to evaluate interindividual differences between hepatocyte preparations and their potential impact on chemical profiles.Cell morphology and integrity were evaluated using phase-contrast microscopy as an indicator of hepatocyte cell health (Tyson & Green, 1987). Cultures for each treatment group (i.e., media, vehicle [0.2% DMSO], positive control inducers [multiple concentrations], and the ToxCast chemicals [multiple concentrations]) were observed and cell morphology was assessed relative to vehicle control cultures at each harvest time point (0, 6, 24, or 48 h). […] Images were evaluated at the conclusion of the study to assess changes in cell integrity and account for the effects of chemical exposure on uncharacteristic changes in concentration-dependent gene expression profiles. The results from these determinations of apparent cytotoxicity were annotated (yes/no) alongside the corresponding qNPA data for reference.At the conclusion of each treatment period, hepatocyte cultures (96-well) were washed with 1 volume of HBSS, lysed by addition of 25 ul ArrayPlate lysis buffer (HTG, Tucson, AZ), and 70 ul/well of Denaturation Oil, denatured by incubation at 95C for 10 min, and frozen at approximately -70C until analysis by nuclease protection assay (qNPA) (Roberts et al., 2007). For qNPA analysis, cell lysates were thawed at 50C for approximately 30 min, qNPA probes were added, and samples were incubated at 95C for 10 min to begin the detection process by denaturing the target RNA, dissociating the duplexes and secondary structure hybridization. At the conclusion of the hybridization period, S1 nuclease reagent was added to each sample to digest all nonprotected nucleotides at 50C for 60-90 min. […]

Sequence of Cytochrome P450 2C19 (Homo sapiens) (P33261 whole entry, looked up): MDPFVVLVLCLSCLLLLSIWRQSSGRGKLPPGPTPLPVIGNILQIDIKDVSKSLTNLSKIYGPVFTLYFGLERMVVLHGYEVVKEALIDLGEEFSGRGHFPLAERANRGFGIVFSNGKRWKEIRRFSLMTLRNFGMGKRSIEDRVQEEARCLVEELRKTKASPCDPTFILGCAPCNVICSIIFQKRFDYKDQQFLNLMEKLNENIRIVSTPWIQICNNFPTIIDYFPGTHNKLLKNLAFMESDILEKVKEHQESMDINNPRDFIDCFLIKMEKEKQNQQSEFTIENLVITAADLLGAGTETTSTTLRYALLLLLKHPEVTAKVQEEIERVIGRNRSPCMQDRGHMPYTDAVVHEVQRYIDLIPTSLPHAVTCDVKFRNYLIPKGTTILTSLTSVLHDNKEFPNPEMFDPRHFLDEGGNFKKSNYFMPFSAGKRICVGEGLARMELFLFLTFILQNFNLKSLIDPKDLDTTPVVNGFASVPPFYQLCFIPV

SMILES | outcome
COC(=O)N(OC)c1ccccc1COc1ccn(-c2ccc(Cl)cc2)n1 | inactive
COC(=O)c1ccccc1C(=O)OC | inactive
CCNc1nc(Cl)nc(NC(C)C)n1 | inactive
CC(C)C1(C)N=C(c2nc3ccccc3cc2C(=O)O)NC1=O (configuration not stated) | inactive
COC(=O)C(C)Oc1ccc(Oc2ccc(Cl)cc2Cl)cc1 (configuration not stated) | inactive
CCOC(=O)C(Cl)Cc1cc(-n2nc(C)n(C(F)F)c2=O)c(F)cc1Cl (configuration not stated) | inactive
COc1nc(C)nc(NC(=O)NS(=O)(=O)c2ccccc2CCC(F)(F)F)n1 | inactive
COc1nc(NC(C)C)nc(NC(C)C)n1 | inactive
CNC(=S)S | inactive
CCON=C(CC)C1=C(O)CC(c2c(C)cc(C)cc2C)CC1=O (configuration not stated) | inactive
O=C(O)c1nc(Cl)ccc1Cl | inactive
CCc1nn(C)c(C(=O)NCc2ccc(C(C)(C)C)cc2)c1Cl | inactive
CCCCOC(=O)c1ccccc1C(=O)OCCCC | inactive
COc1nc(C)nc(NC(=O)NS(=O)(=O)c2ccccc2Cl)n1 | inactive
CS/C(C)=N/OC(=O)N(C)SN(C)C(=O)O/N=C(\C)SC | inactive
Cc1ccc(-c2c(Cl)nc(C#N)n2S(=O)(=O)N(C)C)cc1 | inactive
CCOP(=S)(OCC)SCn1c(=O)oc2cc(Cl)ccc21 | inactive
COc1cnc(OC)n2nc(NS(=O)(=O)c3c(OCC(F)F)cccc3C(F)(F)F)nc12 | inactive
CCCCNC(=O)n1c(NC(=O)OC)nc2ccccc21 | inactive
Cc1cc(Cl)ccc1OCC(=O)O | inactive
O=C(O)COc1nc(Cl)c(Cl)cc1Cl | inactive
COP(N)(=O)SC (configuration not stated) | inactive
